# Data taken from paper PMC4552634, “A New Set of Chemical Starting Points with Plasmodium falciparum Transmission-Blocking Potential for Antimalarial Drug Discovery” (PLoS ONE, 2015).
# Out of some 13,000 compounds screened, about 3,200 (25%) showed an effect of 50% or more. The list shows a part of the results.
# System: P. falciparum stage V gametocytes
# Design: BacTiter-Glo ATP luminescence viability of purified stage V gametocytes in 384-well plates, per cent inhibition versus DMSO
# Conditions: 48 h, 5 µM; inhibitor
row,SMILES,% Inhibition
1,O=C1COC2(CN1C1CCN(Cc3ccc(O)c(Cl)c3)C1)c1ccccc1-c1ccccc12 (stereo not drawn) [TCMDC-136342],-3.473%
2,O=C(Nc1ccc(SC(F)(F)F)cc1)Nc1ccnc2ccccc12 [TCMDC-139287],73.37%
3,Cc1cccc2nc(-c3ccc(-c4ccc(CN5CCN(c6ccncc6)CC5)cc4)s3)[nH]c12.O=C(O)C(F)(F)F [TCMDC-132912],36.62%
4,Cc1ccc(-c2ccc3c(c2)C=C(C(=O)NCC2CCN(CC4CCN(C(=O)/C=C/c5ccc(Cl)c(Cl)c5)CC4)CC2)CCC3)cc1 [TCMDC-140646],108.7%
5,Cc1cnc2ccc(NS(=O)(=O)c3sc4ccc(Cl)cc4c3C)cc2c1N1CCNCC1 [TCMDC-139547],29.85%
6,CCc1ccc(C2CCN(CCCCNC(=O)c3ccc(-c4ccc(Cl)cc4)cc3)CC2)c(O)c1 [TCMDC-138548],18.22%
7,CCN(Cc1ccc(-c2ccc(C(F)(F)F)cc2)cc1)C(=O)Cn1c(SCc2cccc(F)c2F)cc(=O)c2cc(CN3CCCCC3)ccc21 [TCMDC-141592],106.5%
8,O=C(Nc1ccc(F)cc1F)NC1CCN(CCCCCNC(=O)C2CC2c2ccc(Cl)c(Cl)c2)CC1 (stereo not drawn) [TCMDC-136253],-52.54%
9,O=C(NC(CCCN1CCC2(CC1)OCc1ccccc12)c1ccc(Cl)c(Cl)c1)c1cc(C(F)(F)F)cc(C(F)(F)F)c1 (stereo not drawn) [TCMDC-141897],69.2%
10,CCN(CCCN1CCCCC1)c1cc(C)nc(Nc2cccc(C(F)(F)F)c2)n1 [TCMDC-132451],9.673%
11,COc1cc(CNCCCNc2nc3ncccc3[nH]2)c2[nH]cc(Br)c2c1 [TCMDC-140259],-28.64%
12,CCc1nc(N)nc(N)c1-c1ccc(Cl)cc1 [TCMDC-125860],8.374%
13,COc1ccccc1-n1c(SCC(=O)Nc2ccccc2F)nc2cccnc21 [TCMDC-123647],7.521%
14,COc1ccccc1CCNC(=O)c1cc(Br)cc(N2CCN(c3ccncc3)CC2)c1 [TCMDC-135148],-33.58%
15,CCOC(=O)c1cn(CC)c2cc(F)c(OC3CC4CCC3(C)C4(C)C)cc2c1=O (stereo not drawn) [TCMDC-124161],-18.01%
16,CCCNCc1ccc(-c2ccc(CN(Cc3cnc(C)cn3)C(=O)CC#N)cc2)nc1 [TCMDC-141527],78.38%
17,Oc1c(Br)cc2oc3c(c2c1CNCc1ccccc1)CCCC3 [TCMDC-124248],19.71%
18,COCCOc1ccc(C(F)(F)F)cc1NC(=O)Cc1c(F)cccc1Cl [TCMDC-125025],-70.46%
19,CCN1CCN(c2cc(C)c3cc(NC(=O)c4cccc(OC)c4)ccc3n2)CC1 [TCMDC-125573],10.75%
20,C=CCOC1OC(COC(c2ccccc2)(c2ccccc2)c2ccccc2)C(OC(C)=O)C(OC(C)=O)C1NC(C)=O (stereo not drawn) [TCMDC-131992],13.79%
21,CCOC(=O)c1cn(CC)c2cc(N(C)CCc3ccc(OC)c(OC)c3)c(F)cc2c1=O [TCMDC-124159],16.46%

row,SMILES,% Inhibition
1,CC(CON1C(N)=NC(N)=NC1(C)C)c1ccc(Cl)cc1Cl (stereo not drawn) [TCMDC-131687],1.916%
2,Cc1cc(C2CCN(CCCCNC(=O)c3ccc(NC(=O)c4ccc(Cl)cc4)cc3)CC2)c(C)cc1OC(C)C [TCMDC-138309],96.15%
3,COc1cccc(NC(=O)c2cc(C(=O)Nc3cccc(OC)c3)cc([N+](=O)[O-])c2)c1 [TCMDC-125177],2.834%
4,CN1CCN(c2ccnc3ccc(NC(=O)Nc4ccc5c(c4)CCCC5=O)cc23)CC1 [TCMDC-139261],-6.438%
5,Cc1nc2nc(N)nc(N)c2c(C)c1Cc1cccc(C(F)(F)F)c1 [TCMDC-137658],-3.325%
6,COc1ccc2c(c1)CCCC2C(C)NCC(O)c1cccc(C(F)(F)F)c1 (stereo not drawn) [TCMDC-131535],-11.59%
7,COc1cc2nc(Nc3ccc4c(c3)OCCO4)nc(N)c2cc1OC.Cl [TCMDC-131882],-45.81%
8,CNCc1ccc2nc(-c3coc(Cc4cc(Cl)ccc4OCC(C)C)n3)[nH]c2c1 [TCMDC-136808],13.07%
9,COc1cc2nc(N[C@@H](CO)c3ccccc3)nc(NCc3ccccc3)c2cc1OC [TCMDC-132024],6.921%
10,O=C(Nc1ccc(OC2CCN(Cc3ccc(F)cc3)C2)c(Cl)c1)c1ccsc1 (stereo not drawn) [TCMDC-133756],-6.821%
11,COc1ccc(NC(=O)Nc2ccc(-c3ccccc3)cc2)cc1Cn1cnc(N2CCCNCC2)cc1=O [TCMDC-134316],22.91%
12,Oc1cccc(-c2nc(-c3ccccc3)c(-c3ccc(Oc4ccc(-c5[nH]c(-c6cccc(O)c6)nc5-c5ccccc5)cc4)cc3)[nH]2)c1 [TCMDC-125666],-19.27%
13,O=C(Cc1c(-c2ccccc2)[nH]c2ccccc12)NC1CCC(CN2CCC(c3c[nH]c4ccccc34)CC2)CC1 (stereo not drawn) [TCMDC-139909],71.88%
14,O=C(c1ccccc1F)N(Cc1ccc(Cl)cc1)c1ccccn1 [TCMDC-124909],-19.06%
15,Cc1cc(NC(=O)c2ccco2)ccc1OC1CCN(Cc2ccc(C#N)cc2)CC1 [TCMDC-133956],24.43%
16,COc1cc(Nc2ncc3c(C)nc(-c4cc5ccccc5[nH]4)n3n2)cc(OC)c1OC [TCMDC-138905],5.084%
17,CCCCCCNC(=O)c1nn(CCN2CCC(N3CCCC3)CC2)cc1-c1ccc(Cl)c(Cl)c1 [TCMDC-141907],27.94%
18,CCOC(=O)C(=CNc1ccc(Cc2cnc(N)nc2N)cc1CC)C(=O)OCC [TCMDC-137346],53.58%
19,CC(C)C1=NCc2ccc([N+](=O)[O-])cc2C(=O)N1 [TCMDC-131785],-3.925%
20,Brc1cnc(NC2=NCCN2)c(Br)c1 [TCMDC-131680],12.04%
21,Cc1cc2nc(-c3ccc(C(=O)NCc4ccc(C(C)(C)C)cc4)cc3)[nH]c2cc1C [TCMDC-140433],-24.96%
